For 19 compounds, outcome results are on record in PubChem BioAssay AID1780 (National Center for Advancing Translational Sciences (NCATS), 2009).

Activity calls are given as the source filed them. The call rests on the fitted dose curve; in most records, active means well fitted curve in the direction sought with a large enough effect; inactive means no such curve, though single readings can be large or run the other way.

The target in the test is Pyruvate kinase PKM (Homo sapiens) (UniProt P14618). In words: Confirmation Concentration-Response Assay for Activators of Human Muscle isoform 1 Pyruvate Kinase. The settings on record: purified hPK-M1, Kinase-Glo ATP luminescence, 1 h; series mostly up to 57.5 µM. An excerpt: Confirmatory assay NIH Chemical Genomics Center [NCGC] Matthew G. Vander Heiden, M.D., Ph.D. [Harvard Medical School, 77 Avenue Louis Pasteur, Boston, MA 02115] NCGC Assay Overview: Human pyruvate kinase […] (hPK-M1) enzyme was supplied as a highly purified (>95% pure) preparation from Harvard Medical School and assayed for its ability to generate ATP from ADP using phosphoenolpyruvate (PEP) as a substrate. ATP generation was detected in a coupled reaction by luciferase-mediated luminescence, an ATP-dependent process. Pyruvate kinase substrates, PEP and ADP, were present in the assay at Km and approximately 10-fold below Km respectively. The enzyme was assayed at an intermediate level of activity to screen for both inhibitors and activators.
Chain of Pyruvate kinase PKM (Homo sapiens) (P14618 whole entry, looked up, canonical isoform): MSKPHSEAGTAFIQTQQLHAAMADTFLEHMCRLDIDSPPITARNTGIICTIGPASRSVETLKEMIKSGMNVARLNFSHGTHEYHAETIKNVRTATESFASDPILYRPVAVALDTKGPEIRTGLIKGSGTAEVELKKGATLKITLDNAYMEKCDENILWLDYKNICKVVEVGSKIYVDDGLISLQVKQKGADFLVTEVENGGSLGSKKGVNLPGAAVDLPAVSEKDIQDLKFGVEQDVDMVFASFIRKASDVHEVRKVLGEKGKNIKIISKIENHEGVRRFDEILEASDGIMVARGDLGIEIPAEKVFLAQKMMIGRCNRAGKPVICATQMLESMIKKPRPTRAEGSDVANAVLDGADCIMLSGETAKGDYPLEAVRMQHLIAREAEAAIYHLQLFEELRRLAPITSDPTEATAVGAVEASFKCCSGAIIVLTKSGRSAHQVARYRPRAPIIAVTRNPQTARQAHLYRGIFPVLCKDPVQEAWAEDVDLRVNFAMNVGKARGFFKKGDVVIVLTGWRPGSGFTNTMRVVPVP
NCGC Assay Protocol Summary for M1-isoform: Three uL of substrate mix (at r.t.) in assay buffer (50 mM Imidazole pH7.2, 50 mM KCl, 7 mM MgCl2, 0.01% Tween 20, 0.05% BSA) was dispensed into white solid bottom 1,536 well microtiter plates so that the final concentrations of substrates in the assay were 0.1 mM ADP and 0.5 mM PEP. 23 nL of compound were delivered by a pin tool and 1 uL of enzyme mix (final concentration of 1 nM) in assay buffer (4 degree Celsius) was added. Plates were incubated at room temperature for 1 hour. Two uL of detection mix (Kinase-Glo, Promega; at 4 degree Celsius protected from light) was added and luminescence read by a ViewLux (Perkin Elmer) at 1 second exposure/plate. Data were normalized to the uninhibited (row 31). Additionally, a no enzyme and 5-fold enzyme control was dispensed in row 32, split equally between the two conditions.
Take `O=C(c1c(F)cccc1F)N1CCN(S(=O)(=O)c2ccc3c(c2)OCCO3)CC1`: the call was inactive.

`Cc1cc2c(s1)c1cnn(Cc3cc(C(F)(F)F)cc(Cl)c3F)c(=O)c1n2C`: the outcome was inactive.

For `COc1ccc(Cn2ncc3c4sc(C)cc4n(C)c3c2=O)cc1`, the compound was called inactive.

With `Cc1cc2c(s1)c1cnn(Cc3cccc(F)c3)c(=O)c1n2C`, the call was inactive.

Take `O=S(=O)(c1ccc2c(c1)OCCO2)N1CCCN(S(=O)(=O)c2c(F)cccc2F)CC1`: the outcome was inactive.

Regarding `CC(O)c1cc2c(s1)c1cnn(Cc3ccccc3F)c(=O)c1n2C` (centres undefined), the outcome was inactive.

For `Cc1cc2c(s1)c1cnn(Cc3c(F)cccc3Cl)c(=O)c1n2C`, the outcome was inactive.

Take `Cc1ccc(Cn2ncc3c4sc(C)cc4n(C)c3c2=O)cc1`: the compound was called inactive.

Consider `C[C@H]1CN(S(=O)(=O)c2c(F)cccc2F)CCN1S(=O)(=O)c1ccc2c(c1)OCCO2`, for which the call was inactive.

Consider `Cn1c2cc(S(C)=O)sc2c2cnn(Cc3ccccc3F)c(=O)c21` (centres undefined), for which the result was inactive.

As to `Cc1cc2c(s1)c1cnn(Cc3ccc(C(F)(F)F)cc3F)c(=O)c1n2C`, the result was inactive.

Take `Cc1cc2c(s1)c1cnn(Cc3ccc(F)c(F)c3F)c(=O)c1n2C`: the compound was classed as inactive.

Consider `Cc1cc2c(s1)c1cnn(Cc3ccc(F)cc3F)c(=O)c1n2C`, for which the outcome was inactive.

For the compound `C[C@@H]1CN(S(=O)(=O)c2c(F)cccc2F)CCN1S(=O)(=O)c1ccc2c(c1)OCCO2`, the compound was classed as inactive.

Regarding `CCc1cc2c(s1)c1cnn(Cc3ccccc3F)c(=O)c1n2C`, the call was inactive.

As to `COc1ccc(S(=O)(=O)N2CCN(S(=O)(=O)c3ccc4c(c3)OCCO4)CC2)cc1`, the result was inactive.

Turning to `O=S(=O)(c1c(F)cccc1F)C1CCN(S(=O)(=O)c2ccc3c(c2)OCCO3)CC1`, the outcome was inactive.

As for `Cn1c2cc(C=O)sc2c2cnn(Cc3ccccc3F)c(=O)c21`, the compound was called inactive.

With `Cc1cc2c(s1)c1cnn(Cc3cccc(F)c3F)c(=O)c1n2C`, the result was inactive.
